Sampled rows, rich in hits. Any-hit rate of the full collection: about 12%.
WT yeast gro inh: growth inhibition of WT strain, primary screen, mitochondrial fusion inhibitor project, WT and mutant strains, chemical genetic | mitochondrial fusion phenotypic screen | inhibition, % at 10 µM | actives 2.1% (n = 190,000) | AID 1362, 2008; in the data active = inhibition above about 58%; tested in S. cerevisiae
CHOP inhibitor: inhibitors of CHOP promoter induction, primary screen, cell-based, unfolded protein response, luciferase reporter | AID 2732, 2010 | inhibition, % at 10 µM | actives 3.8% (n = 220,000) | CHO-K1 CHOP-promoter luciferase, tunicamycin-induced, 15-18 h;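 active = compounds that reduced the stress-induced luciferase reporter signal by more than about 70% of percent inhibition, limit read from the data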
Arbovirus inh: antivirals against arbovirus infection, primary screen, cell-based, full library, 10K replicate subset | inhibition, % at 10 µM | actives 0.37% (n = 200,000) | AID 1251, 2008 | arbovirus infection cell-based antiviral screen; in the data active = inhibition above about 30%
Lmaj promast: Leishmania major promastigote growth inhibition, primary screen. AID 1063, 2008. Leishmania major promastigotes, resazurin fluorescence viability. inhibition, % at 10 µM. actives 9% (n = 200,000); in the data active = inhibition above about 50%;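 note: promastigotes grown with compound for 44 hours at 28 °C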
A number is an active result.

Screening O=C(Cc1ccccc1)N1CCN(C2CCCC2)CC1 returned WT yeast gro inh inactive, CHOP inhibitor inactive, Arbovirus inh inactive and Lmaj promast inactive.
For Cc1cccc(-n2c(/C=C/c3ccc([N+](=O)[O-])o3)nc3ccccc3c2=O)c1 the results were WT yeast gro inh inactive, CHOP inhibitor inactive, Arbovirus inh inactive and Lmaj promast 88.
`Cc1cc(OCCCC(=O)NCc2cccs2)ccc1Cl` gave WT yeast gro inh inactive, CHOP inhibitor inactive, Arbovirus inh inactive and Lmaj promast 56.
CCOC(=O)C1(CCc2ccccc2)CCN(Cc2ccc3c(c2)OCCO3)CC1 was read as WT yeast gro inh inactive, CHOP inhibitor inactive, Arbovirus inh inactive and Lmaj promast 84.
For CCOC(=O)C1(CCCc2ccccc2)CCN(C2CCCC2)CC1 the results were WT yeast gro inh inactive, CHOP inhibitor inactive, Arbovirus inh inactive and Lmaj promast 71.
`N#CC(=Cc1ccc(O)c(O)c1)C(N)=S` gave CHOP inhibitor inactive.
For COC(=O)C(=O)N1CC2(C)CNCC(C)(C1)C2=O the results were WT yeast gro inh inactive, CHOP inhibitor inactive, Arbovirus inh inactive and Lmaj promast inactive.
For CCOC(=O)c1sc(/N=C/c2c(O)n(-c3cccc(C)c3)c(=O)[nH]c2=O)c(C#N)c1C the results were WT yeast gro inh inactive, CHOP inhibitor inactive, Arbovirus inh inactive and Lmaj promast inactive.
Screening CCNC(=O)[C@H]1O[C@@H](n2cnc3c(N)ncnc32)C(O)[C@H]1O (stereo partly drawn) returned CHOP inhibitor inactive.
`O=C(CCCOc1ccc(Cl)cc1Cl)N1CCC2(CC1)OCCO2` gave WT yeast gro inh inactive, CHOP inhibitor inactive, Arbovirus inh inactive and Lmaj promast inactive.
Screening COC(=O)C1=CO[C@@H](C)[C@@H]2CN3CC[C@]4(C(=O)Nc5ccccc54)[C@@H]3C[C@H]12 returned WT yeast gro inh inactive, CHOP inhibitor inactive, Arbovirus inh inactive and Lmaj promast inactive.
`CN1CCN(C(=O)COc2ccc(-c3nc4ccccc4s3)cc2)CC1` gave WT yeast gro inh inactive, CHOP inhibitor inactive, Arbovirus inh inactive and Lmaj promast 100.
Screening CN1CCC23CCCC[C@H]2C1Cc1ccc(O)cc13 (stereo partly drawn) returned CHOP inhibitor inactive.
For CCOC(=O)C1(CCc2ccccc2)CCN(C2CCSCC2)CC1 the results were WT yeast gro inh inactive, CHOP inhibitor inactive, Arbovirus inh inactive and Lmaj promast 88.
CCN1CCN(c2ccc(N)cc2)CC1 was read as WT yeast gro inh inactive, CHOP inhibitor inactive, Arbovirus inh inactive and Lmaj promast inactive.
Screening Cc1c(/C=C2/CC3C4CC=C5CC(O)CCC5(C)C4CCC3(C)C2=O)cnn1C (stereo not drawn) returned Lmaj promast inactive.
`Cc1cc(NC(=O)COC(=O)c2c(C)nn(Cc3ccccc3Cl)c2C)no1` gave WT yeast gro inh inactive, CHOP inhibitor inactive, Arbovirus inh inactive and Lmaj promast inactive.
Screening CCC(CO)(C(=O)OC1C[N+]2(C)CCC1CC2)c1ccccc1 (stereo not drawn) returned WT yeast gro inh inactive, CHOP inhibitor inactive, Arbovirus inh inactive and Lmaj promast inactive.
CC1CCC(NCCc2ccc3c(c2)OCO3)CC1 (stereo not drawn) was read as WT yeast gro inh inactive, CHOP inhibitor inactive, Arbovirus inh inactive and Lmaj promast 93.
O=[N+]([O-])c1cc2c(cc1CNCCc1ccc3c(c1)OCO3)OCO2 was read as WT yeast gro inh inactive, CHOP inhibitor inactive, Arbovirus inh inactive and Lmaj promast inactive.
c1cc2c(cc1CCNC1C3CC4CC(C3)CC1C4)OCO2 (stereo not drawn) was read as WT yeast gro inh inactive, CHOP inhibitor inactive, Arbovirus inh inactive and Lmaj promast 86.
`O=C1NC(=O)N(c2cccc(Br)c2)C(=O)/C1=C/c1ccsc1` gave WT yeast gro inh inactive, CHOP inhibitor inactive, Arbovirus inh inactive and Lmaj promast inactive.
`CCOC(=O)C1(c2ccccc2)CCN(Cc2cccc(C(=O)O)c2)CC1` gave WT yeast gro inh inactive, CHOP inhibitor inactive, Arbovirus inh inactive and Lmaj promast inactive.
`COc1ccc(CCC(C)NCCc2ccccc2)cc1` (stereo not drawn) gave WT yeast gro inh inactive, CHOP inhibitor inactive, Arbovirus inh inactive and Lmaj promast 89.
Cc1cc(Cl)ccc1OCCCC(=O)NCc1cccs1 was read as WT yeast gro inh inactive, CHOP inhibitor inactive, Arbovirus inh inactive and Lmaj promast 60.
O=C(c1cccc(Cl)c1)C1CCCN(Cc2cccc3cnccc23)C1 (stereo not drawn) was read as WT yeast gro inh inactive, CHOP inhibitor inactive, Arbovirus inh inactive and Lmaj promast 95.
CC(Cc1ccsc1)NCc1cn[nH]c1-c1ccc(F)cc1F (stereo not drawn) was read as CHOP inhibitor inactive.
For Cc1nn(Cc2ccccc2Cl)c(Cl)c1C(=O)OCC(=O)NC(=O)NC1CCCCC1 the results were WT yeast gro inh inactive, CHOP inhibitor inactive, Arbovirus inh inactive and Lmaj promast 52.
`Fc1ccc(CN2CCN(c3ccc(Cl)cc3)CC2)cc1` gave WT yeast gro inh inactive, CHOP inhibitor inactive, Arbovirus inh inactive and Lmaj promast inactive.
For COc1cc(/C=C/c2nc3ccccc3c(=O)n2-c2cccc(O)c2)ccc1O the results were CHOP inhibitor inactive.
Screening CN1CCN(CCC(C#N)(c2ccccc2)c2ccccc2)CC1 returned WT yeast gro inh inactive, CHOP inhibitor inactive, Arbovirus inh inactive and Lmaj promast 79.
For Cc1cccc(CN2CCN(Cc3ccc(Cl)cc3)CC2)c1 the results were WT yeast gro inh inactive, CHOP inhibitor inactive, Arbovirus inh inactive and Lmaj promast 89.
`Cc1cccc(CN2CCN(c3ccc(Cl)cc3)CC2)c1` gave WT yeast gro inh inactive, CHOP inhibitor 83, Arbovirus inh inactive and Lmaj promast inactive.
CCCCCCN1CCN(c2ccc(Cl)cc2)CC1 was read as WT yeast gro inh inactive, CHOP inhibitor inactive, Arbovirus inh inactive and Lmaj promast 82.
O=C1NC(=O)N(CC2CCCO2)C(=O)/C1=C/c1cccs1 (stereo not drawn) was read as CHOP inhibitor inactive.
Screening Oc1ccc(Cl)cc1CN1CCN(Cc2ccccc2)CC1 returned WT yeast gro inh inactive, CHOP inhibitor inactive, Arbovirus inh inactive and Lmaj promast 63.
`COc1ccccc1CN1CCN(Cc2ccc(Cl)cc2)CC1` gave WT yeast gro inh inactive, CHOP inhibitor inactive, Arbovirus inh inactive and Lmaj promast inactive.
Screening O=C1NC(=S)N(c2ccccc2F)C(=O)/C1=C\c1cccs1 returned WT yeast gro inh inactive, CHOP inhibitor 83, Arbovirus inh inactive and Lmaj promast inactive.
CC(C)NS(=O)(=O)c1ccc(OCC(=O)N2CCN(C)CC2)cc1 was read as WT yeast gro inh inactive, CHOP inhibitor inactive, Arbovirus inh inactive and Lmaj promast inactive.
For Cc1sc2ncn(CC(=O)NCCCC(=O)N3CCC4(CC3)OCCO4)c(=O)c2c1C the results were WT yeast gro inh inactive, CHOP inhibitor inactive, Arbovirus inh inactive and Lmaj promast inactive.
O=c1c2ccccc2nc(/C=C/c2ccc([N+](=O)[O-])o2)n1-c1ccc(O)cc1 was read as WT yeast gro inh inactive, CHOP inhibitor inactive, Arbovirus inh inactive and Lmaj promast 99.
